Reference: PubChem BioAssay AID504466 (National Center for Advancing Translational Sciences (NCATS), 2011)
The campaign covered roughly 330,000 compounds. About 4,200 (1.3%) were called active. Another 6% or so got no clear call; they are omitted. The call rests on the fitted dose curve; in most records, active means well fitted activation curve with a large enough effect; inconclusive means small, poorly fitted or top-dose-only effect; inactive means no such curve, though single readings can be large or run the other way. Shown is part of a subset that was picked to be rich in actives.

Assay: qHTS screen for small molecules that induce genotoxicity in human embryonic kidney (HEK293T) cells expressing luciferase-tagged ELG1; further: nearly all actives have a fitted effect of over 60% in size; on activity change, positive = activation: % of control where 0% means no effect
Conditions: HEK293T ELG1-luciferase reporter, luminescence, 16 h; series mostly up to 46 µM; activity change, positive = activation: at the top concentration
Outline: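 Quantitative HTS format in 1536-well plates. HEK293T ELG1-luciferase reporter cells receive test compound and are incubated 16 hr at 37 °C, 5% CO2; ONE-Glo added, 30 min room temperature, then luminescence read.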
Potency means the concentration at half of the fitted maximal effect.

Compound	activity change, positive = activation	Potency
C#CCOCCOCCOCCNc1nc(N2CCN(C(=O)[C@H](CCCN=C(N)N)n3cc(C(N)[C@@H](C)CC)nn3)CC2)nc(N2CCN(C(=O)[C@H](CO)n3cc([C@@H](N)C(C)C)nn3)CC2)n1 (stereo not given in full)	2.45% (inactive)	–
CCn1c(SCC(=O)NCC2CCCO2)nc2ccccc21 (stereo not given)	0.58% (inactive)	–
COc1ccc(/C=N/Nc2nc3ccccc3o2)cc1OC	–	2.59 µM (active)
Cc1cc(NC(=O)c2ccco2)c(=O)n(Cc2c(F)cccc2Cl)c1	-18.3% (inactive)	–
Cc1cc(/C=C2/NC(=O)NC2=O)c(C)n1-c1cccnc1	8.4% (inactive)	–
Brc1ccccc1/C=N/Nc1nc2ccccc2o1	–	11.6 µM (active)
COC(=O)C1C(=O)c2c([nH]c(C(=O)OCCSC)c2C)CC1C (stereo not given)	–	16.4 µM (active)
COc1cc2c(cc1OC)/C(=C/C(=O)c1ccc(NC(C)=O)cc1)NCC2	9.13% (inactive)	–
CCCc1cc(=O)oc2c(C)c(OCC(=O)NCc3ccccn3)ccc12	0.193% [at 9.26 µM] (inactive)	–
Cc1ccc(C(=O)NC2CCCC(C)C2C)cc1S(=O)(=O)N1CCCCC1 (stereo not given)	–	18.3 µM (active)
Cc1ccc(-c2noc(CSc3nnc(-c4ccccc4)n3C)n2)cc1	-5.8% (inactive)	–
Cc1oc(-c2ccccc2F)nc1CS(=O)CC(=O)NCCN1CCCCC1C (stereo not given)	-1.89% (inactive)	–
CS(=O)(=O)c1ccc2nc(NC(=O)c3ccc(Cl)nc3)sc2c1	-1.91% (inactive)	–
COc1ccccc1Nc1ncnc2c1oc1ccccc12	–	14.6 µM (active)
C/C(=N\Nc1ncc(Cl)cc1Cl)c1cccs1	–	5.17 µM (active)
O=C(C[C@@H]1C/C=C\CCC(=O)OC[C@@H]2CCCN2C1=O)NCCO	3.18% (inactive)	–
COCCCNC(=O)CC1C[C@H](C(=O)N2CCCCC2)[C@@]2(CCc3ccccc3)c3[nH]c4ccccc4c3CCN2C1=O (stereo not given in full)	-2.19% (inactive)	–
CNC[C@H]1Oc2c(NC(=O)C3CCCCC3)cccc2C(=O)N([C@H](C)CO)C[C@@H]1C	-1.66% (inactive)	–
C/C(=N\NC(=O)c1ccoc1C)c1ccccc1O	–	18.3 µM (active)
CCN1C(=O)c2cccc3c(S(=O)(=O)Nc4ccccc4O)ccc1c23	–	23.1 µM (active)
CCNC(=O)N(CC)C[C@H]1N[C@@](CC)(C(=O)OC)[C@H]2C(=O)N(Cc3ccccc3)C(=O)[C@@H]12	0.0201% (inactive)	–
O=C(CN1C(=O)NC2(CCCCCC2)C1=O)Nc1ccc([N+](=O)[O-])cc1	-6.89% (inactive)	–

Compound	activity change, positive = activation	Potency
COc1ccccc1CNS(=O)(=O)c1ccc(C)cc1	-0.471% (inactive)	–
CC1(c2ccccc2)NC(=O)N(CC(=O)N2CC(=O)Nc3ccccc32)C1=O (stereo not given)	0.668% (inactive)	–
CCCCNS(=O)(=O)CCNCc1ccccc1OC	13% (inactive)	–
O=C(Cn1cnc2c(OCc3ccccc3)ncnc21)NCCCn1ccnc1	0.984% (inactive)	–
CSc1ncccc1C(=O)Nc1ccc2c(c1)OCO2	5.57% (inactive)	–
COc1ccc(C2=Nn3c(nnc3-c3ccccc3OC)SC2)cc1OC1CCCC1	-7.28% (inactive)	–
Cc1cccc(NC(=O)c2ccc(S(=O)(=O)N(C)c3ccccc3)cc2)n1	-8.84% (inactive)	–
C=CC[C@@H](Cc1ccc(F)cc1)C(=O)OC[C@H]1CCCN1C(=O)[C@H](CC=C)CC(=O)N(CCO)Cc1ccccc1	-5.84% (inactive)	–
CCOC(=O)C1=CN(Cc2ccc(Br)cc2)S(=O)(=O)N(C)C1C (stereo not given)	8.95% (inactive)	–
COc1ccccc1OCCCC(=O)Nc1ccc2c(c1)OCCO2	4.27% (inactive)	–
O=C(Nc1ccc(Cl)cn1)c1ccc2c(c1)OCCO2	–	1.16 µM (active)
Cc1cc(C)cc(NC(=O)N2CCCCCCC2)c1	0.91% (inactive)	–
CN1CCN(c2ccc(NC(=O)c3ccc4c(c3)[nH]c(=O)n4Cc3ccc(F)cc3)cc2)CC1	-2.36% (inactive)	–
COc1ccc(S(=O)(=O)N(C)C[C@H]2Oc3ccc(NS(=O)(=O)c4cccs4)cc3CC(=O)N([C@H](C)CO)C[C@H]2C)cc1	3.98% (inactive)	–
COc1cccc(-c2nc3cc(C)ccc3o2)c1	–	1.3 µM (active)
COc1ccccc1-c1sc2ccccc2c1C#CC1(O)CCCCC1	-0.785% (inactive)	–
O=C(Nc1ccon1)c1sc2ccccc2c1Cl	–	13 µM (active)
CCCc1cc(C(=O)N2CCCC(CO)(CCCc3ccccc3)C2)n(C)n1 (stereo not given)	-3.98% (inactive)	–
C[C@@H](CN1CCC[C@H]1CN1C(N)=NC[C@@H]1Cc1ccccc1)N1C[C@@H](Cc2ccccc2)N(CCCC2CCCC2)C1=N	0.226% (inactive)	–
CC(=NNC(=O)c1ccc2nc[nH]c2c1)c1ccc(Br)cc1	2.04% (inactive)	–
Cc1ccc(-c2csc(NC3OC(=O)c4ccccc43)n2)cc1 (stereo not given)	-7.01% (inactive)	–
Cc1cccc(C)c1OC(=O)CSc1nnc(-c2ccccc2)o1	2.25% (inactive)	–

Compound	activity change, positive = activation	Potency
CCc1ccc(NC(=O)N2CCN(c3ccccc3)CC2)cc1	2.07% (inactive)	–
CCc1nc(Nc2ccc(NC(C)=O)cc2)c2oc3ccccc3c2n1	-0.226% (inactive)	–
O=C(CSc1ncn[nH]1)Nc1ccc(Br)cc1Br	1.9% (inactive)	–
COc1ccc(CN2C(CC(=O)Nc3cccnc3)c3ccc(C(F)(F)F)cc3S2(=O)=O)cc1 (stereo not given)	-0.505% (inactive)	–
COc1ccc(S(=O)(=O)N(C)C[C@@H]2Oc3ccc(NC(=O)Nc4c(C)noc4C)cc3C(=O)N([C@H](C)CO)C[C@@H]2C)cc1	3.81% (inactive)	–
C[C@@H]1CN([C@H](C)CO)C(=O)c2cc(NC(=O)NC3CCCCC3)ccc2O[C@H]1CN(C)S(C)(=O)=O	-0.246% (inactive)	–
CCNC(=S)N1CCN(S(=O)(=O)c2ccc(Cl)s2)CC1	-6.92% (inactive)	–
CCCCNc1c(-c2cccc(Sc3ccc(OC)cc3)c2)nc2ccccn12	-5.54% (inactive)	–
COc1cccc(NC(=O)COC(=O)c2ccc3ccccc3n2)c1	-0.83% (inactive)	–
C[C@@H]1CN([C@@H](C)CO)C(=O)c2cccc(NS(=O)(=O)c3ccc(F)cc3)c2O[C@H]1CN(C)C(=O)NC1CCCCC1	1.39% (inactive)	–
CCc1c(C)sc(NC(=O)c2ccc(Br)o2)c1C(=O)OC	-1.84% (inactive)	–
C/C(CC(=O)Nc1ccc(N(C)C)cc1)=N\NC(=O)c1ccccc1F	12.6% (inactive)	–
O=C(CC1SC(N2CCOCC2)=NC1=O)Nc1ccccc1F (stereo not given)	3.27% (inactive)	–
CNc1nc(Nc2ccc(C)c(Cl)c2)nc(N)c1[N+](=O)[O-]	–	10.3 µM (active)
COc1ccc(CC(=O)N[C@@H]2c3cc(OC)c(OC)cc3C[C@H]2OCc2ccccc2)cc1	-1.99% (inactive)	–
CCCc1cc(=O)[nH]c(SCC(=O)Nc2ccc(C(=O)Nc3ccccc3OC)cc2)n1	-2.48% (inactive)	–
CN(Cc1ccc(CNC[C@H]2O[C@@H](n3cnc4c(N)ncnc43)[C@H](O)[C@@H]2O)o1)S(C)(=O)=O	0.515% (inactive)	–
Cc1c(C(=O)Nc2ccccc2)sc2nc3n(c(=O)c12)CCCCC3	10.3% (inactive)	–
Cc1noc(C)c1C(=O)OC(C)C(=O)Nc1ccc2c(c1)OCO2 (stereo not given)	-1.04% (inactive)	–
Cc1ccc2cc(/C=N/Nc3ccc(C(=O)O)cc3)c(Cl)nc2c1	–	18.3 µM (active)
Cc1ccc(S(=O)(=O)Nc2ccc(F)c(S(=O)(=O)N3CCOCC3)c2)cc1	-2.13% (inactive)	–
